Assay [1] is described as follows: cAMP Responsive Elements (CRE) small molecule antagonists, cell-based qHTS assay: qHTS cell viability counter screen (AID 2060913). Also: nearly all actives have a fitted effect of over 40% in size. The method, boiled down:
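Viability of NKH477-stimulated (0.25 uM final) CRE-bla HEK293T cells is measured by CellTiter-Glo luminescence following 3 hrs compound exposure at 37 C.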

Assay [2] can be described thus: cAMP Responsive Elements (CRE) small molecule agonists, cell-based qHTS assay: qHTS cell viability counter screen (AID 2060914). Also: nearly all actives have a fitted effect of over 50% in size. The method, boiled down: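 Cells are seeded and incubated 18 h, treated with compounds in DMSO for 3 h, read for the bla reporter, then given CellTiter-Glo; luminescence is measured after 30 min at room temperature.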

SMILES strings stand for the structures. Records with an inconclusive call do not appear. A call without a number means that no potency is given here. The source made the active and inactive calls. Calls follow the shape of the dose curve; as a rule, active = well fitted cell-killing curve with a large enough effect in the repeat runs; inconclusive = weak or mixed curves, or effect the other way; inactive = flat fitted curve, though single readings scatter.

In the case of `c1ccc(C2CC2)c(OCC2=NCCN2)c1`, the Potency entry in assay [1] and in assay [2] was “inactive” throughout.

In the case of `CC(Cc1ccc2c(c1)OCO2)NO` (stereo not given), the Potency result in assay [1] and in assay [2] was “inactive” each time.

In the case of `O=C(CCCCl)c1ccc(F)cc1`, the Potency result in assay [1] and in assay [2] was “inactive” each time.

For `Cl/C=C/Cl`, the Potency entry in assay [1] and in assay [2] was “inactive” throughout.

Consider `CN(C)C(=O)Nc1ccc(Cl)cc1`, for which the Potency entry in assay [1] and in assay [2] was “inactive” throughout.

Take `O=P(Oc1ccccc1)(Oc1ccccc1)Oc1ccccc1`: the Potency result in assay [1] and in assay [2] was “inactive” throughout.

On to `CCCN(CCCl)c1c([N+](=O)[O-])cc(C(F)(F)F)cc1[N+](=O)[O-]`, for which the Potency result in assay [1] and in assay [2] was “inactive” in each case.

In the case of `CNC(=O)Oc1cc(C)c(SC)c(C)c1`, the Potency result in assay [1] and in assay [2] was “inactive” each time.

In the case of `Cc1c(Cl)c(=O)oc2cc(OP(=O)(OCCCl)OCCCl)ccc12`, the Potency entry in assay [1] and in assay [2] was “inactive” in each case.

Regarding `CN1C[C@H](CNC(=O)OCc2ccccc2)C[C@@H]2c3cccc4c3c(cn4C)C[C@H]21`, the Potency result in assay [1] and in assay [2] was “inactive” throughout.

For `CSc1nc(NC(C)C)nc(NC(C)C)n1`, the Potency result in assay [1] and in assay [2] was “inactive” each time.

For `COP(=O)(OC)SCn1c(=O)oc2cc(Cl)cnc21`, the Potency result in assay [1] and in assay [2] was “inactive” in each case.

As to `c1cncc([C@@H]2CCCCN2)c1`, the Potency result in assay [1] and in assay [2] was “inactive” each time.

Turning to `CCCCNP(N)(N)=S`, the Potency entry in assay [1] and in assay [2] was “inactive” each time.

For `C=CCc1ccc(OC(=O)Cc2ccccc2)c(OC)c1`, the Potency entry in assay [1] and in assay [2] was “inactive” throughout.

Take `ClC(Cl)(Cl)C(Cl)(Cl)Cl`: the Potency result in assay [1] and in assay [2] was “inactive” in each case.

Take `Cc1ccccc1CCl`: the Potency entry in assay [1] and in assay [2] was “inactive” throughout.

Regarding `C=CCOC(N)=O`, the Potency result in assay [1] and in assay [2] was “inactive” throughout.

For `ClC(Cl)=C(Cl)Cl`, the Potency result in assay [1] and in assay [2] was “inactive” each time.

With `BrCCBr`, the Potency result in assay [1] and in assay [2] was “inactive” throughout.
